# Reference: PubChem BioAssay
# Activity calls are given as the source filed them.
# Columns and labels:
# [1] = binders of probe aFSTL3 on microarray, primary screen, stem cell growth factor project, biochemical, small-molecule microarray, fluorescence 635/667 (AID 1064); settings: higher = more signal;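 note: measures binding of the biotinylated anti-FSTL3 antibody to printed compounds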
# [2] = binders from COS7 lysate, DM2A8 probe, primary screen, torsin A project, cell lysate, small-molecule microarray, fluorescence 635/667 (AID 1065); settings: higher = more signal, COS7 lysate expressing mutant human TOR1A
# [3] = binders of probe aFGF2 on microarray, primary screen, stem cell growth factor project, biochemical, small-molecule microarray, fluorescence 635/667 (AID 1067); settings: higher = more signal;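 note: measures binding of biotinylated aFGF2 protein to printed compounds on slides; z-score merges feature fluorescence and signal-to-noise across triplicate slides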
# [4] = binders of probe aFGF10 on microarray, primary screen, stem cell growth factor project, biochemical, small-molecule microarray, fluorescence 635/667 (AID 1071); settings: higher = more signal;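 note: score merges 667 nm spot intensity and signal to noise from triplicate slides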
# [5] = target: Neurogenic locus notch homolog protein 2 (Homo sapiens) (UniProt Q04721); assay: Notch2 binders on small-molecule microarrays, primary screen, biochemical, small-molecule microarray, 635 nm fluorescence, stem cell growth factors (AID 1073); settings: Notch2 binding, higher = more signal
# [6] = target: Pro-neuregulin-1, membrane-bound isoform (Homo sapiens) (UniProt Q02297); assay: NRG1 binders on small-molecule microarrays, primary screen, psychiatric disease protein project, biochemical, small-molecule microarray, fluorescence 635/667 (AID 1075); settings: NRG1 binding, 635 nm fluorescence, higher = more signal;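 note: score combines 667 nm spot fluorescence with signal to noise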
# [7] = system: Neuregulin-1 EGF-like domain; assay: binders of neuregulin-1 EGF-like domain, primary screen, biochemical, small-molecule microarray, 635 nm fluorescence (AID 1081); settings: small-molecule microarray binding, higher = more signal;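 note: binding of the protein to compounds printed on small-molecule microarray slides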
# [8] = FRG1 promoter luciferase signal modulators, primary screen, FRG1 inhibition for FSHD, cell-based, C2C12 myotubes, firefly/Renilla luciferase, luminescence (AID 1084); settings: higher = more signal, called active from +8 up or from −8 down
# [9] = binders of probe aFST on microarray, primary screen, stem cell growth factor project, biochemical, small-molecule microarray, fluorescence 635/667 (AID 1086); settings: higher = more signal;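 note: score merges 667 nm fluorescence with signal-to-noise of each printed compound spot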
# [10] = binders of probe aHhip on microarray, primary screen, stem cell growth factor project, biochemical, small-molecule microarray, fluorescence 635/667 (AID 1087); settings: higher = more signal;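 note: score merges spot fluorescence at 667nm with spot signal to noise ratio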
# [11] = system: PRMT1 (protein arginine N-methyltransferase 1); assay: PRMT1 binders on small-molecule microarrays, primary screen, biochemical, small-molecule microarray, 635 nm fluorescence (AID 1088); settings: small-molecule microarray binding, higher = more signal;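 note: binding of Prmt1 protein to compounds spotted on small-molecule microarray slides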
# [12] = yeast growth modulation, basal conditions, primary screen, YJM789 clinical isolate, OD600, 24 h (AID 1089);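 note: growth of clinical yeast isolate S. cerevisiae YJM 789 seeded 1000 cells per well; test concentration not given here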; settings: S. cerevisiae YJM789 growth, higher = more signal, called active from +8 up or from −8 down
# [13] = fission yeast growth modulation, primary screen, strain 972, OD600, 24 h, no modulator (AID 1090);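 note: basal condition with compound alone and no growth modifier present; test concentration not given here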; settings: S. pombe 972 growth, higher = more signal, called active from +8 up or from −8 down
# [14] = S. cerevisiae growth modulation with rapamycin, primary screen, strain BY4716, OD600, 96 h (AID 1091); settings: higher = more signal, called active from +8 up or from −8 down; note: test concentration not given here
# [15] = target: Torsin-1A-interacting protein 2 (Homo sapiens) (UniProt Q8NFQ8); assay: LULL1 binders on small-molecule microarray, primary screen, cell lysate, human LULL1 lysate, 635/667 nm fluorescence (AID 1092); settings: hLULL1 lysate binding, 635 nm fluorescence, higher = more signal;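 note: probe is lysate of COS7 cells overexpressing human LULL1; score merges per-feature 667 nm fluorescence with signal-to-noise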
# [16] = E. coli growth modulation, two-sided OD650, primary screen, E. coli filamentation project, strain DRC41, 24 h (AID 1093); settings: OD650, 24 h, higher = more signal, called active from +8 up or from −8 down;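 note: MC1000 strain lacking acrAB efflux and sulA so SOS filamentation is blocked; test concentration not given here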
# [17] = small-molecule microarray binders of probe aLefty2, primary screen, biochemical, biotinylated probe, 635/667 nm fluorescence (AID 1094); settings: higher = more signal;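 note: score merges spot fluorescence near 667 nm with spot signal-to-noise ratio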
# [18] = system: Noggin (protein binding on small-molecule microarray); assay: Noggin binders on small-molecule microarray, primary screen, biochemical, 635/667 nm fluorescence (AID 1095); settings: 635 nm fluorescence, higher = more signal;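 note: score merges 667 nm feature fluorescence with signal to noise over triplicate slides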
# [19] = target: Neurogenic locus notch homolog protein 3 (Homo sapiens) (UniProt Q9UM47); assay: NOTCH3 binders on small-molecule microarray, primary screen, biochemical, 635/667 nm fluorescence (AID 1096); settings: NOTCH3 binding, 635 nm fluorescence, higher = more signal
# [20] = small-molecule microarray binders of probe aEGFR, primary screen, biochemical, biotinylated probe, 635/667 nm fluorescence (AID 1097); settings: higher = more signal;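 note: probe is a biotinylated anti-EGFR antibody binding compounds printed on slides; score combines fluorescence near 667 nm and signal to noise of each spot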
# Sequence of Pro-neuregulin-1, membrane-bound isoform (Homo sapiens) (Q02297 whole entry, looked up, the tested form may be a part, canonical isoform): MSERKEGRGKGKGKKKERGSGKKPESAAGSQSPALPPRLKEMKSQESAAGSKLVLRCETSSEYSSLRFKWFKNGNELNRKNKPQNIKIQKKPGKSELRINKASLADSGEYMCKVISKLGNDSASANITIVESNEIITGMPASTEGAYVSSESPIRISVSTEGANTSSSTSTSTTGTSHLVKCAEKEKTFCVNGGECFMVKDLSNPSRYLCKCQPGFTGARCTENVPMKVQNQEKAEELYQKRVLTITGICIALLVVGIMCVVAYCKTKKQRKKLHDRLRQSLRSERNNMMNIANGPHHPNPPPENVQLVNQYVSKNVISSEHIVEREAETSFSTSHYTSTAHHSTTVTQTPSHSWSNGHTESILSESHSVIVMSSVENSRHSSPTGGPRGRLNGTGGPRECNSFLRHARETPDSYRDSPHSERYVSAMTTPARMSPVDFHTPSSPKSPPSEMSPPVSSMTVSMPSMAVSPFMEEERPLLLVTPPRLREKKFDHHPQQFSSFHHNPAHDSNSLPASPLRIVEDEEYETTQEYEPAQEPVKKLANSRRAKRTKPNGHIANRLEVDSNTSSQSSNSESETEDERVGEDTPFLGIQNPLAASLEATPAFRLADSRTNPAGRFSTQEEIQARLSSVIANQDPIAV
# Sequence of Torsin-1A-interacting protein 2 (Homo sapiens) (Q8NFQ8 whole entry, looked up): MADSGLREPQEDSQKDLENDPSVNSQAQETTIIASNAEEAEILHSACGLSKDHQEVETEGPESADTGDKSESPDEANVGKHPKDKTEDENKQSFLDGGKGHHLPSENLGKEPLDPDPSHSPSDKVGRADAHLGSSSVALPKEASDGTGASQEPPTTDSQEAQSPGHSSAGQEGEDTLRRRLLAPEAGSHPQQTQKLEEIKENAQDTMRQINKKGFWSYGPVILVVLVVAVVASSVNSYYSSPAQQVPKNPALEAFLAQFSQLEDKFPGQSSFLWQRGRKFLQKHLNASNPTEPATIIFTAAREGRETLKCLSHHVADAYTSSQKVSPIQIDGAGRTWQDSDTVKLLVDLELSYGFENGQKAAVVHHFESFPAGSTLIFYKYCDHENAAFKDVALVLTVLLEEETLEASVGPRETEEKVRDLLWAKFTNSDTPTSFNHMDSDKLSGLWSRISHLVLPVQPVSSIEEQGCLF
# Sequence of Neurogenic locus notch homolog protein 3 (Homo sapiens) (Q9UM47 whole entry, looked up): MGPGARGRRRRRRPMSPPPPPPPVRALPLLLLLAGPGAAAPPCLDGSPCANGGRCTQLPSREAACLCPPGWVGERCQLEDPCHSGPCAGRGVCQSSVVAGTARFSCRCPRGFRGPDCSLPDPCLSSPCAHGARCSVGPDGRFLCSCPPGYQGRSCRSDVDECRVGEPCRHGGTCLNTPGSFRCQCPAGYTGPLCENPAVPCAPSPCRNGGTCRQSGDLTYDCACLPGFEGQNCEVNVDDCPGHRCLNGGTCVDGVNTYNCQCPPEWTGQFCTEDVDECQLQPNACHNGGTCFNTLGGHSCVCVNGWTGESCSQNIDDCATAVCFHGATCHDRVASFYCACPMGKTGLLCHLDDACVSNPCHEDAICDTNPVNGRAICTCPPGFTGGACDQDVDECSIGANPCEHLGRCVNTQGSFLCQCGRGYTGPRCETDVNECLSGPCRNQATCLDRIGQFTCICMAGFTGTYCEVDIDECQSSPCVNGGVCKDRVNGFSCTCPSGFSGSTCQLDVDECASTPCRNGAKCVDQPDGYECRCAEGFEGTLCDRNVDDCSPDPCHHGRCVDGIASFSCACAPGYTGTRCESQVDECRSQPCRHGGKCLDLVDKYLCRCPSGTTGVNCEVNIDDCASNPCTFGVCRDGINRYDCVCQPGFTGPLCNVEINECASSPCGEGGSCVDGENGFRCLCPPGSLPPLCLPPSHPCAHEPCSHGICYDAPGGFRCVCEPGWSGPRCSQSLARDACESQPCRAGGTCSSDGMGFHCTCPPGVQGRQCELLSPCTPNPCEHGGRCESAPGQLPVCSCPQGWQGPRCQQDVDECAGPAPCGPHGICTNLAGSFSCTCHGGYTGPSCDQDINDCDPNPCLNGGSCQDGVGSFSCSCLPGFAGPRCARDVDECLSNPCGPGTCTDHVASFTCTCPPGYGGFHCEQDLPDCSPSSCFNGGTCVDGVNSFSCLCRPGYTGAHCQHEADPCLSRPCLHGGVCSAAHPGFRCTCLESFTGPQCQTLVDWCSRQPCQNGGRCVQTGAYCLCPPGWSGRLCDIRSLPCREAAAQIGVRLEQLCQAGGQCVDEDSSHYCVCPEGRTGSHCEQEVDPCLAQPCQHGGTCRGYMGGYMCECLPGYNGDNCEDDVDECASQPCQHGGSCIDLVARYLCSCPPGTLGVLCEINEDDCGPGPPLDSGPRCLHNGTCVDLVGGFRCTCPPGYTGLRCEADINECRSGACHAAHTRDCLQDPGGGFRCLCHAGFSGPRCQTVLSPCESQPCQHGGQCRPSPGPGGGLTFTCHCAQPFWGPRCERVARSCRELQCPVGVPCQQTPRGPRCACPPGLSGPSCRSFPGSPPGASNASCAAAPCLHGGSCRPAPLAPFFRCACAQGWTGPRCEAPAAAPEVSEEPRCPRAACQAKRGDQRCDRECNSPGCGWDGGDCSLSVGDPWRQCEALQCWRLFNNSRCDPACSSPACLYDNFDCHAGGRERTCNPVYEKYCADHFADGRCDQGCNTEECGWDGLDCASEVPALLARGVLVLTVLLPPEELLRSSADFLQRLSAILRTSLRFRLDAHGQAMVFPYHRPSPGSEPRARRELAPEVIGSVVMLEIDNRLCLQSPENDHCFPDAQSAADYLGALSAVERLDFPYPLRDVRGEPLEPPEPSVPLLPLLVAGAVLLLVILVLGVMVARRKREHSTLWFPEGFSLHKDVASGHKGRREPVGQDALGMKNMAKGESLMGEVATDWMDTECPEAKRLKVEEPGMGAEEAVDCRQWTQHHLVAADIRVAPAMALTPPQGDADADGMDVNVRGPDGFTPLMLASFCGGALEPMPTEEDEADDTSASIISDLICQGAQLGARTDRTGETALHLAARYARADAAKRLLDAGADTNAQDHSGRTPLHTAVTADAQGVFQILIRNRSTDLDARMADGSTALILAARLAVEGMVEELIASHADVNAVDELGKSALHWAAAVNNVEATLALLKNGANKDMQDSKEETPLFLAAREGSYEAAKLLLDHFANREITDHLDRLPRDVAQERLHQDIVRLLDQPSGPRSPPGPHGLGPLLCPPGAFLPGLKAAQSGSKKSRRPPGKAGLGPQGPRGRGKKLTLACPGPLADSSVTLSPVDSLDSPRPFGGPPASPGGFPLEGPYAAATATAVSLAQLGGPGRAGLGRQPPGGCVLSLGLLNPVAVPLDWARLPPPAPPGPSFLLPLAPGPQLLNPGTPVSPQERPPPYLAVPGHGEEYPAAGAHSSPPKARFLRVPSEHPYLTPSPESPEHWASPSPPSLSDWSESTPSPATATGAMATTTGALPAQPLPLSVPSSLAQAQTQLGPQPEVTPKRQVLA
SMILES,composite z-score [1],composite z-score [2],composite z-score [3],composite z-score [4],composite z-score [5],composite z-score [6],composite z-score [7],z-score [8],composite z-score [9],composite z-score [10],composite z-score [11],z-score [12],z-score [13],z-score [14],composite z-score [15],z-score [16],composite z-score [17],composite z-score [18],composite z-score [19],composite z-score [20]
CCOC(=O)C[C@H]1[C@H](OC(=O)Cc2ccc3c(c2)OCO3)[C@@H](NC(=O)c2ccc3ccccc3n2)c2cc(OCCCO)ccc2N1C(=O)Cc1ccc(OC)cc1,-0.238,0.38,-0.0785,0.205,0.761,1.17,0.38,-0.876 (inactive),0.447,-0.0994,0.742,-2.25 (inactive),0.154 (inactive),-0.107 (inactive),1.34,0.647 (inactive),0.0071,1.25,0.55,-0.103
O=C(NCC(O)CO)C1N=C(c2ccc(OCCCO)cc2)N(c2ccccc2)O1 (stereo not given),-0.279,0.657,0.0073,0.643,0.575,-0.168,0.462,3.24 (inactive),-0.282,0.136,1.55,-0.375 (inactive),-0.243 (inactive),0.13 (inactive),1.8,0.153 (inactive),-0.196,1.19,0.882,-0.0531
CC(C)=C1C(=O)C(c2ccccc2)=C2CN3C(=O)N(CCc4ccccc4)C(=O)[C@]3(C)[C@H]21,0.532,-0.0272,0.15,0.265,1.26,1.81,1.07,0.863 (inactive),0.64,-0.0346,-0.638,-0.37 (inactive),-0.262 (inactive),1.48 (inactive),1.19,-1.27 (inactive),0.211,-0.335,0.451,-0.0251
CN(C)CCCC[C@@H]1NC(=O)[C@@H]2C[C@H](C(=O)NCCCCCN)[C@H](c3cccc(OCCO)c3)N2C1=O,-0.439,1.75,-0.121,0.549,0.549,1.09,1.35,-1.02 (inactive),0.153,0.0722,1.32,-5.45 (inactive),-3.9 (inactive),-0.962 (inactive),1.96,2.65 (inactive),-0.0592,1.17,1.04,-0.0943
CCCN1C(=O)[C@]2(CCC(=O)OC(C)(C)C)N=C(c3ccc(OCCCO)cc3)O[C@@H]2c2ccccc21,0.678,1.24,-0.0136,0.152,0.399,0.421,1.07,0.177 (inactive),0.0678,-0.0645,1.52,-1.93 (inactive),-0.474 (inactive),1.5 (inactive),1.62,0.916 (inactive),0.151,1.37,0.571,-0.134
Cc1ccc(S[C@]2(C(=O)NCc3ccccc3)CC(=O)N(Cc3ccccc3C(F)(F)F)[C@@H]2c2ccc(CO)cc2)cc1,0.563,-0.355,-0.105,-0.659,-1.44,0.642,-1.08,-1.92 (inactive),-0.633,-0.204,0.884,-1.61 (inactive),0.447 (inactive),-0.417 (inactive),1.05,0.837 (inactive),-0.154,-1.16,-0.64,-0.272
COCCOC(=O)N1C(=O)[C@@]2(c3cc(C#CCC(C(=O)OC)C(=O)OC)ccc31)[C@H](C(N)=O)[C@H]1C(=O)O[C@H](c3ccccc3)[C@H](c3ccccc3)N1[C@@H]2c1ccc(O)cc1,-0.291,0.79,0.015,1.2,1.57,1.6,1.23,3.78 (inactive),0.838,0.0768,1.54,2.77 (inactive),2.65 (inactive),7.43 (inactive),2.58,0.819 (inactive),0.126,1.12,1.07,0.0254
CC(C)C(=C=CC[C@H](O)c1ccccc1OCCO)C[C@H](O)c1cc(Cl)cc(Cl)c1O,-0.435,0.807,-0.0266,0.742,0.648,1.6,0.889,-0.926 (inactive),0.454,0.0505,1.55,-0.088 (inactive),-2.34 (inactive),-0.16 (inactive),2.71,-0.0708 (inactive),-0.226,0.811,1.03,0.0284
C=CCN1Cc2ccccc2[C@H]2OC(c3ccc(OCCCO)cc3)=N[C@@]2(CCS(=O)(=O)c2ccccc2)C1=O,1.14,0.852,0.0814,0.201,1.47,1.61,1.35,-0.908 (inactive),0.932,-0.226,1.55,0.601 (inactive),0.546 (inactive),5.35 (inactive),2.29,0.557 (inactive),0.319,1.33,1.05,0.124
CCCCC(=C=CC[C@H](O)c1ccc(CO)o1)CCO,-0.388,1.03,-0.109,0.0582,0.165,1.75,1.2,0.0699 (inactive),0.0508,0.0373,1.49,0.978 (inactive),-1.17 (inactive),-0.0978 (inactive),1.59,-0.14 (inactive),-0.258,1.31,0.683,-0.0041
